According to PubChem BioAssay:

Assay: JC-1 mitochondrial signal, unstimulated HepG2 cells – cell-based, JC-1 fluorescence, 24 h, 100 nL compound, profiling panel (AID 1167); further: test concentration not given here
Settings: HepG2 mitochondrial potential, higher = more signal

Row | Structure (SMILES) | z-score
1 | O=C1c2ccccc2[C@](Cc2ccccc2I)(C(=O)NCCN2CCOCC2)[C@H](c2ccc(CO)cc2)N1Cc1ccccc1 | 0.642
2 | CN(C)CCCCNC(=O)[C@H]1C[C@H]2C(=O)N3CCC[C@H]3C(=O)N2[C@H]1c1ccc(O)cc1 | -0.835
3 | C=C(CCCC)C(=O)CC[C@@H](OC(=O)c1ccccc1-c1ccccc1C(=O)O)c1cccc(OCCO)c1 | -1.88
4 | C=C(C(=O)CC[C@H](OC(=O)c1cccnc1)c1ccc(CO)o1)C(C)C | -2
5 | COc1ccc(C#Cc2ccc3c(c2)[C@]2(C(=O)N3)[C@H](C(=O)N3CCc4cc(OC)c(OC)cc4C3)[C@H]3C(=O)O[C@H](c4ccccc4)[C@H](c4ccccc4)N3[C@@H]2c2ccc(O)cc2)cc1 | -1.43
6 | [N-]=[N+]=NCc1ccccc1C[C@@]1(C(=O)N2CCCCC2)N=C(c2ccc(OCCCO)cc2)O[C@@H]1c1ccccc1N=[N+]=[N-] | 0.821
7 | C=C[C@@H](COC(C)=O)NS(=O)(=O)c1ccc(Br)cc1 | -0.742
8 | CCOC(=O)C[C@H]1[C@H](OC(=O)c2ccc(-c3ccccc3)cc2)[C@@H](NC(=O)c2ccc3ccccc3c2)c2cc(OCCCO)ccc2N1C(=O)c1ccc2ccccc2n1 | 1.33
9 | CC(C)(C)OC(=O)CC[C@]1(C(=O)NCCN2CCOCC2)N=C(c2ccc(OCCCO)cc2)O[C@H]1c1ccccc1 | -0.342
10 | C=CCOC(=O)[C@@H]1[C@H]2C(=O)O[C@H](c3ccccc3)[C@H](c3ccccc3)N2[C@H](c2ccc(OCCOC(=O)[C@H]3C[C@H]4C(=O)N[C@@H](CC(C)C)C(=O)N4[C@H]3c3ccc(O)cc3)cc2)[C@@]12C(=O)Nc1ccc(I)cc12 | -0.227
11 | O=C(CS)NCCCCCCNC(=O)[C@@H]1C[C@@H]2C(=O)N3CCC[C@H]3C(=O)N2[C@@H]1c1cccc(OCCO)c1 | -0.151
12 | COc1ccccc1CN1C(=O)c2ccccc2[C@@H](C(=O)NC(C)C)[C@@H]1c1ccc(CO)cc1 | 1.63
13 | C=CCOC(=O)[C@@H]1[C@H]2C(=O)O[C@H](c3ccccc3)[C@H](c3ccccc3)N2[C@H](c2ccc(OCCOC(=O)[C@H]3C[C@H]4C(=O)N[C@@H](CCCCNC(C)=O)C(=O)N4[C@H]3c3cccc(OCCO)c3)cc2)[C@@]12C(=O)Nc1ccc(I)cc12 | -0.742
14 | O=C1OCC=C[C@H]2OC34C=CCN(Cn5nnc6ccccc65)C(=O)[C@H]3N(CCCCCCO)C(=O)[C@@H]4[C@@H]12 (stereo not given in full) | -0.688
15 | COC(=O)Cn1c(C(=O)N2CCCC2)cc2c1C[C@H]1CN(C(=O)c3ccccc3)[C@@](Cc3ccc(F)cc3)(C(=O)OC)[C@@H]21 | 0.669
16 | COc1cc(OC)c(C(O)C2C=CC3C(=O)N(c4ccccc4)C(=O)C3N2Nc2ccc(C#N)cc2)cc1Br (stereo not given) | -1.66
17 | COc1ccc([Si](C)(C)[C@@H]2[C@@H](CC(=O)N3CCC[C@H]3CO)O[C@]3(C(=O)N(Cc4ccc(N5C(=O)c6cccc7cccc5c67)cc4)c4ccccc43)[C@H]2C)cc1 | -1.18
18 | CC=CC(O)C1C=CC2C(=O)N(c3ccccc3)C(=O)C2N1Nc1ccccc1 (stereo not given) | -0.222

Row | Structure (SMILES) | z-score
19 | CC(C)C(=C=CC[C@@H](O)c1ccccc1OCCO)C[C@@H](O)COCc1ccccc1 | 0.324
20 | CC(C)(C)N1CC=CC23O[C@@H]4C=CCOC(=O)[C@@H]4[C@H]2C(=O)N(CCCO)[C@@H]3C1=O (stereo not given in full) | -0.57
21 | COc1c(C)cc(-c2cc3c(c(-c4ccccc4)n2)[Si](C(C)C)(C(C)C)OC3)cc1C | -0.759
22 | Cc1ccc(S[C@]2(C(=O)NCC(C)C)CC(=O)N(Cc3ccccc3Cl)[C@@H]2c2ccc(CO)cc2I)cc1 | -0.0983
23 | O=C1O[C@@H](c2ccccc2)[C@@H](c2ccccc2)N2[C@@H](c3ccccc3OCCO)[C@]3(C(=O)Nc4ccc(C#CC5=CCCCC5)cc43)[C@@H](C(=O)NC[C@H](O)c3ccccc3)[C@H]12 | -2.4
24 | O=C(O)[C@H](Cc1ccccc1)n1cc(-c2ccccn2)nn1 | 0.237
25 | CC1CC/C=C\[C@H]2OC34C=CCN(CCN5CCOCC5)C(=O)[C@H]3N(CCO)C(=O)[C@@H]4C2C(=O)O1 (stereo not given in full) | -0.382
26 | CCOC(=O)C[C@H]1[C@H](OC(=O)c2ccc(-c3ccccc3)cc2)[C@@H](NC(=O)C2CCCCC2)c2cc(OCCCO)ccc2N1C(=O)c1ccccc1 | 0.383
27 | COCCCNC(=O)[C@@]1(Sc2ccc(C)cc2)CC(=O)N(Cc2cc(C(F)(F)F)cc(C(F)(F)F)c2)[C@@H]1c1ccc(CO)cc1 | 0.967
28 | CCCC[C@@H]1C[C@H]1[C@@H](NC(=O)c1cccnc1)c1ccc(-c2ccccc2)cc1 | -0.608
29 | O=C1O[C@@H](c2ccccc2)[C@@H](c2ccccc2)N2[C@@H](c3ccc(O)cc3)[C@]3(C(=O)Nc4ccc(C#CCCO)cc43)[C@@H](C(=O)Nc3nc4ccccc4s3)[C@H]12 | -3.79
30 | O=C(O)[C@]1(Cc2ccccc2)N=C(c2ccc(OCCCO)cc2)O[C@@H]1c1ccccc1 | -0.121
31 | Cc1ccc(S[C@]2(C(=O)NCc3ccccc3)CC(=O)N(C(C)C)[C@@H]2c2ccc(CO)cc2I)cc1 | -0.0692
32 | Cc1ccc(C(C)CC(O)C2C=CC3C(=O)N(c4ccccc4)C(=O)C3N2Nc2ccc(C(C)C)cc2)o1 (stereo not given) | -2.29
33 | C=CC[C@]12N=C(c3ccc(OCCCO)cc3)O[C@H]1c1ccccc1N(C)C2=O | 0.422
34 | C=C(COC)/C(=C/C[C@@H](OC(=O)c1ccncc1)c1ccc(CO)o1)c1cnc2ccccc2c1 | -0.65
35 | O=C1NC(=O)C2C1C=CC(C(O)c1cc(C(F)(F)F)cc(C(F)(F)F)c1)N2Nc1ccc(Cl)cc1Cl (stereo not given) | -2.94
